Pf growth 48h – Primary qHTS for delayed death inhibitors of the malarial parasite plastid, 48 hour incubation | P. falciparum luciferase growth in erythrocytes, 48 h | Potency, µM (titrated, usually from 28.7 µM), usual class: inhibitors | 5.9% of 310,000 active | AID 504832, 2011
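Firefly luciferase activity from engineered P. falciparum reports growth; inhibitors lower the luminescent signal. Cultures contained 2% hematocrit erythrocytes at 0.1% final parasitemia.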
SARS PLpro yeast – qHTS of Yeast-based Assay for SARS-CoV PLP; S. cerevisiae expressing SARS-CoV PLpro, growth rescue; Potency, µM (top dose mostly 32.9 µM), usual class: activators; 0.19% of 330,000 active; calls by dose curve; further: nearly all actives have a fitted effect of over 55% in size
Pf growth 96h – Primary qHTS for delayed death inhibitors of the malarial parasite plastid, 96 hour incubation | P. falciparum luciferase reporter growth, 96 h | 6.9% of 320,000 active | AID 504834, 2011 | Potency, µM (doses to about 28.7 µM), usual class: inhibitors
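Compounds incubated with erythrocytes infected by luciferase-expressing P. falciparum (2% hematocrit, 0.05% parasitemia final) for 96 hours, 37 C in 5% CO2. Growth inhibition scored as decreased luciferase luminescence.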
Sm TGR block – qHTS Assay for the Inhibitors of Schistosoma Mansoni Peroxiredoxins; purified TGR, DTNB reduction, TNB absorbance 405 nm; Potency, µM (top dose mostly 114 µM), actives largely listed as inhibitors; 3% of 360,000 active; further: nearly all actives have a fitted effect of over 60% in size
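TGR 20 nM + NADPH 100 uM (dispensed conc.), cpd preinc 15 min RT; start with NADPH (500 uM addition) then DTNB (15 mM addition). Kinetic TNB absorbance, 405 nm filter. Four-parameter Hill fit across titration.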
Numbers stand for hits; [ ] = remark or other dose. Compounds with a hit are over-represented: about 12% of the library has one in this group of screens. Unless noted, the call rests on the fitted dose curve; in most records, active means well fitted curve in the direction sought with a large enough effect; inconclusive means small, poorly fitted or top-dose-only effect, or another doubt; inactive means no such curve, though single readings can be large; an effect the other way counts as inactive or inconclusive.

`COc1cccc(OCc2cc(C(=O)N(C)C3CCOCC3)no2)c1` gave Pf growth 48h inactive, SARS PLpro yeast inactive, Pf growth 96h inactive and Sm TGR block inactive.
`Cc1nonc1C(=O)N/N=C/c1ccncc1` gave Pf growth 48h inactive, SARS PLpro yeast inactive and Pf growth 96h 8.3µM.
For C=CCNc1nc(N)c([N+](=O)[O-])c(N2CCCCCC2)n1 the results were Pf growth 48h inactive, SARS PLpro yeast inactive, Pf growth 96h inactive and Sm TGR block inactive.
For Cc1ccccc1-c1cc(C(=O)NCc2ccco2)nn1CC1CC(c2cccc([N+](=O)[O-])c2)=NO1 (stereo not drawn) the results were SARS PLpro yeast inactive.
COc1cccc(CN2CC(C(=O)N(C)C3CCOCC3)CCC2=O)c1 (stereo not drawn) was read as Pf growth 48h inactive, SARS PLpro yeast inactive, Pf growth 96h inactive and Sm TGR block inactive.
COc1cc2nc(N3CCN(C(=O)[C@H]4COc5ccccc5O4)CC3)nc(N)c2cc1OC was read as Pf growth 48h 3.7µM, SARS PLpro yeast inactive, Pf growth 96h 3.7µM and Sm TGR block inactive.
CC(C)(C)OC(=O)N[C@@H](Cc1ccccc1)c1nnc(S(=O)(=O)Cc2ccccc2)o1 was read as Pf growth 48h inactive, SARS PLpro yeast inactive and Sm TGR block 0.63µM.
CSc1cc(C)c(OCC(=O)Nc2c(C)nn(C)c2C)c(C)c1 was read as Pf growth 48h inconclusive, SARS PLpro yeast inactive, Pf growth 96h inconclusive and Sm TGR block inactive.
Cc1cccc(NC(=O)c2oc3ccc(S(=O)(=O)N4CCOCC4)cc3c2C)c1C was read as Pf growth 48h 4.7µM, SARS PLpro yeast inactive, Pf growth 96h inactive and Sm TGR block inactive.
For Cc1ccc(C(C)C)c(OCc2n[nH]c(=S)o2)c1 the results were Pf growth 48h inactive, SARS PLpro yeast inactive, Pf growth 96h inactive and Sm TGR block inactive.
`CSc1nnc(C)c(=O)n1COC(=O)/C=C/c1ccc2c(c1)OCO2` gave Pf growth 48h inactive, SARS PLpro yeast inactive, Pf growth 96h inactive and Sm TGR block 25.1µM.
COc1ccccc1NS(=O)(=O)c1ccc(C)c(C(=O)NC2CCN(Cc3ccccc3)CC2)c1 was read as Pf growth 48h 10µM, SARS PLpro yeast inactive, Pf growth 96h inconclusive and Sm TGR block inactive.
For COc1ccc(C(=O)C(Cc2ccccc2)N(C)C)cc1 (stereo not drawn) the results were Pf growth 48h inconclusive, SARS PLpro yeast inactive, Pf growth 96h 1.31µM and Sm TGR block inactive.
`Cc1cc(C)cc(NC(=O)CSc2nc(-c3cccc(Cl)c3)nc3c2Cc2c(CO)cnc(C)c2O3)c1` gave Sm TGR block 35.5µM.
For NC(=O)c1c(NC(=O)c2nc(SCc3ccccc3F)ncc2Cl)sc2c1CCCC2 the results were Sm TGR block inactive.
For Cc1ccc(C(=O)N2CCCCCC2)cc1S(=O)(=O)Nc1ccccc1 the results were Pf growth 48h inactive, SARS PLpro yeast inactive, Pf growth 96h inactive and Sm TGR block inactive.
`Cc1[nH]c2ccc(Br)cc2c(=S)c1C/C=C/Cl` gave Pf growth 48h inconclusive, SARS PLpro yeast inactive, Pf growth 96h 8.3µM and Sm TGR block inactive.
`COc1cccc(-n2nnnc2SCC(=O)NCc2ccco2)c1` gave Pf growth 48h inactive, SARS PLpro yeast inactive, Pf growth 96h inconclusive and Sm TGR block 50.1µM.
O=C(CSc1nnc(Cc2ccccc2)n1Cc1ccco1)NC1CCCC1 was read as Pf growth 48h inconclusive, SARS PLpro yeast inactive, Pf growth 96h inconclusive and Sm TGR block inconclusive.
CC1(OC(=O)c2ccc(Cl)nc2)C(=O)C=C2C=C3CCCN3C=C2C1=O (stereo not drawn) was read as Pf growth 48h inactive, SARS PLpro yeast inactive, Pf growth 96h inactive and Sm TGR block 35µM.
NNC(=S)Nc1cccc(-c2n[nH]c(=S)o2)c1 was read as Pf growth 48h inactive, SARS PLpro yeast inactive, Pf growth 96h inactive and Sm TGR block inactive.
Screening Cc1ccc(C(C)C)c(OC(C)C(=O)NCC2(N(C)C)CCCCC2)c1 (stereo not drawn) returned Sm TGR block inactive.
COc1ccc(C2C(C(=O)c3ccc(C)o3)=C(O)C(=O)N2Cc2cccnc2)cc1OC (stereo not drawn) was read as Pf growth 48h inactive, SARS PLpro yeast inactive, Pf growth 96h inactive and Sm TGR block inactive.
`O=C1NC(=O)C(c2ccccc2[N+](=O)[O-])=C1Nc1ccc(O)c(Cl)c1` gave Pf growth 48h inactive, SARS PLpro yeast inactive, Pf growth 96h inconclusive and Sm TGR block 7.1µM.
For COC(=O)C1(C)NC(c2cccc(C)c2)C2C(=O)N(c3ccc(F)cc3)C(=O)C21 (stereo not drawn) the results were Pf growth 48h inactive, SARS PLpro yeast inactive, Pf growth 96h 3.7µM and Sm TGR block inactive.
Screening COc1ccccc1Cn1nnc2c(=O)[nH]c(C3CCN(C(=O)c4ccccc4Cl)CC3)nc21 returned Pf growth 48h 9.28µM, SARS PLpro yeast inactive, Pf growth 96h inactive and Sm TGR block inactive.
For O=C(COC(=O)c1ccccc1SCC(=O)N1CCCC1)Nc1ccccc1C(F)(F)F the results were Pf growth 48h inactive, SARS PLpro yeast inactive, Pf growth 96h inactive and Sm TGR block inactive.
Cc1cc(F)ccc1NC(=O)C1CCN(C(=O)c2cnn(-c3ccccc3)c2-n2cccc2)CC1 was read as Sm TGR block inactive.
Cc1cc(C)c(NC(=O)Cn2c(=O)n(CCC(=O)N3CCc4ccccc4C3)c(=O)c3ccccc32)c(C)c1 was read as Sm TGR block inactive.
CCc1ccc(OC(C)C(=O)Nc2c(C(=O)c3ccccc3)oc3ccccc23)cc1 (stereo not drawn) was read as Sm TGR block inactive.
For Cc1nc(S/C(=C\c2ccc(-c3ccc(C(=O)O)c(Cl)c3)o2)C(=O)O)n[nH]1 the results were Pf growth 48h inactive, SARS PLpro yeast inactive, Pf growth 96h inactive and Sm TGR block 35.5µM.
Screening CN(C)C=Nc1nc2ccccc2nc1N1CCCC1 returned Pf growth 48h inactive, SARS PLpro yeast inactive, Pf growth 96h inactive[5.75 µM] and Sm TGR block 40µM.
For O=C(COc1ccccc1)N1CCN(C(=O)c2ccccc2F)CC1 the results were Pf growth 48h inactive, SARS PLpro yeast inactive, Pf growth 96h inactive and Sm TGR block inactive.
CCCOc1cccc(C2C(C(=O)c3ccc(C)o3)=C(O)C(=O)N2c2nc(C)c(C(C)=O)s2)c1 (stereo not drawn) was read as Pf growth 48h inactive, SARS PLpro yeast inactive, Pf growth 96h inconclusive and Sm TGR block 35µM.
`Cn1c2cc(B(O)O)sc2c2cnn(Cc3c(F)cccc3F)c(=O)c21` gave Pf growth 48h inconclusive, SARS PLpro yeast inactive, Pf growth 96h inconclusive and Sm TGR block inactive.
For COc1ccc(S(=O)(=O)Nc2ccccn2)cc1 the results were Pf growth 48h inactive, SARS PLpro yeast inactive, Pf growth 96h inactive and Sm TGR block inactive.
Screening COc1ccc(Cl)cc1N1C(=O)CN(Cc2cc(OC)c(OC)c(OC)c2)C1=S returned Pf growth 48h 3.29µM, SARS PLpro yeast inactive, Pf growth 96h inactive and Sm TGR block inactive.
For COc1ccc(OCC(=O)OC2CCN(C)CC2)cc1 the results were SARS PLpro yeast inactive, Pf growth 96h inconclusive and Sm TGR block inactive.
For COc1ccc(NC(=O)C2CC(=O)OC2c2ccccc2)cc1 (stereo not drawn) the results were Pf growth 48h inactive, SARS PLpro yeast inactive, Pf growth 96h 9.28µM and Sm TGR block inactive.

Bioassay records as filed in PubChem.
